Data on 13 molecules can be found in PubChem BioAssay (NCI).

Assay in all cases: NCI-60 one-dose screen, 48 h (100 = growth as untreated, 0 = no growth, -100 = all killed)
Details in all cases: 10 µM unless noted

In test [1] the test system is DU-145 prostate.
Test [2] has as its system K-562 leukemia.
In test [3] the test system is MALME-3M melanoma.
Test [4] deals with MDA-MB-231 breast.
In test [5] the test system is RXF 393 renal.
Test [6] deals with SF-268 CNS.
Test [7] concerns SF-295 CNS.
Test [8] has as its system SF-539 CNS.
Test [9] concerns UACC-257 melanoma.
Test [10] deals with M14 melanoma.

Each structure is given as a SMILES string. About 83,000 compounds went through this panel and 20% of them were active in at least one assay; those are over-represented in the sample as a whole.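 Each cell line was grown in a 96-well plate and treated with one concentration of compound for 48 hours. Values below 10 were considered active.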 A number with no mark means an inactive call. Active and inactive are the calls of the source.

Take `Clc1ccc(-c2c3ccc(=[N+]4CCCCC4)cc-3oc3cc(N4CCCCC4)ccc23)cc1`: the growth in test [1] is -91.7% (active); in test [2] it was -34.1% (active); in [3], -76.4% (active); in test [4], -81.7% (active); in test [5], -91.2% (active); in [6], -89.6% (active). Besides, the growth was -72.6% (active) in [7], -93.4% (active) in test [8], -78.5% (active) in test [9] and -92.7% (active) in [10].

For `O=C(Nc1ccc(Cl)cc1)Nc1ccc(Cl)c(C(F)(F)F)c1`, the growth in test [1] is 20.2%; in test [2] it was -10.2% (active); in [3] it was -30.7% (active); in [4], -4.47% (active); in test [5], 33.6%; in test [6], 21.3%. Further, the growth in [7] is -28.2% (active); in [8] it was 4.38% (active); in [9] it was 2.84% (active); in test [10], 11.8%.

Take `CC1OC(O[C@H]2/C=C/C=C/C=C/C=C/C=C/C=C/C=C/[C@H](C)[C@@H](O)[C@@H](C)[C@H](C)OC(=O)CC(O)CC(O)CCC(O)C(O)CC(O)C[C@]3(O)C[C@H](O)C(C(=O)O)C(C2)O3)C(O)[C@H](N)C1O` (stereo not given in full): the growth in [1] was -29.9% (active); in [2] it was 91.8%; in [3] it was -66% (active); in test [4], 58.7%; in [5], -64.4% (active); in [6], -70.4% (active). For the same molecule, the growth is 65% in test [7], 17.2% in test [8], -76% (active) in test [9] and 16.3% in test [10].

For `COc1ccc(OC)c(-c2c(C#N)c(-c3ccc(Cl)cc3)nc3c2c(-c2ccccc2)nn3-c2ccccc2)c1`, the growth in test [1] was 99.1%; in [2] it was 97.7%; in test [3] it was 101%; in [4] it was 101%; in test [5] it was 101%; in test [6], 96%. The growth in test [7] is 109%; in test [8], 98.8%; in [9] it was 100%; in test [10], 101%.

Turning to `Cc1cc(NCCCCNc2ccnc3cc(Cl)ccc23)nc(Nc2ccc(C(=O)N3CCCC3)cc2)n1`, the growth is 48.3% in [1]; -24.6% (active) in test [2]; -70.4% (active) in test [3]; -22.2% (active) in test [4]; 32.4% in test [5]; 15.7% in test [6]. Moreover, the growth in test [7] was 3.67% (active); in [8], -68.6% (active); in [9], -70.6% (active); in test [10] it was -73.9% (active).

For `CCCCCCCC/C=C\CCCCCCCCOc1ccccc1CC(=O)NCC[N+](C)(C)C`, the growth in [1] is 80.1%; in test [2] it was 54.6%; in [3], 89.8%; in test [4], 72.9%; in [5] it was 16.6%; in test [6], 65.9%. Also, the growth in test [7] is 63.8%; in test [8], 77.5%; in [9], 88.9%; in test [10], 57.4%.

As to `O=C(COc1ccc(/C=C2\Oc3ccccc3C2=O)cc1)c1ccc(Cl)cc1`, the growth in test [1] is 119%; in [2], 93.7%; in test [3] it was 111%; in test [4], 85.7%; in test [5], 91.8%; in [6] it was 106%. In addition, the growth was 309% in test [7], 96.7% in [8], 117% in test [9] and 108% in [10].

Regarding `Cc1ccc(Cl)cc1NC(=O)c1cc2ccccc2cc1O`, the growth in test [1] is 7.76% (active); in [2], -33.7% (active); in test [3], -32.6% (active); in test [4] it was -56.8% (active); in test [5] it was -15.6% (active); in [6], 9.58% (active). In addition, the growth in [7] is -9.44% (active); in [8], -0.708% (active); in test [9] it was -7.13% (active); in test [10], 2.88% (active).

Consider `Cc1ccc(-c2cc(-c3ccccc3C)[nH]c(=O)c2C#N)s1`, for which the growth in test [1] is 104%; in test [2], 85.6%; in test [3] it was 111%; in [4], 84.8%; in test [5] it was 92%; in test [6], 95.8%. In addition, the growth in [7] is 99.2%; in test [8] it was 91.5%; in test [9], 107%; in [10], 109%.

On to `N=C1C(c2nc(-c3ccc(Br)cc3)cs2)=C(O)CN1Cc1cccnc1`, for which the growth in [1] is 11.9%; in test [2], 49.8%; in [3] it was 34.1%; in test [4] it was 78.7%; in [5], 67.1%; in test [6], 38%. For the same molecule, the growth in [7] was 37.2%; in [8] it was 60.5%; in test [9], 81%; in test [10] it was 69.3%.

`COc1ccc(C(=O)COc2ccc(/C=C3\Oc4ccccc4C3=O)cc2)cc1`: the growth in test [1] was 120%; in test [2], 101%; in [3], 112%; in test [4], 83.6%; in test [5] it was 95.4%; in test [6], 108%. The growth in test [7] is 172%; in test [8] it was 94.7%; in test [9], 97.8%; in [10], 84.7%.

For the molecule `CC(C)CC(NC(=O)CN(Cc1ccccc1)S(C)(=O)=O)C(=O)O` (stereo not given), the growth in [1] was 104%; in [2], 78%; in test [3] it was 98.8%; in test [4] it was 111%; in [5], 80.3%; in [6], 109%. Also, the growth in [7] is 96.4%; in [8], 90.9%; in test [9], 103%; in [10], 97%.

For the molecule `COc1cc(CCC[P+](c2ccccc2)(c2ccccc2)c2ccccc2)cc2c1OCO2`, the growth was 48.2% in [1]; 21.8% in test [2]; 14.6% in [3]; 29% in test [4]; 76.3% in test [5]; 26.1% in test [6]. In addition, the growth in [7] is 68.6%; in test [8], 43%; in [9] it was 17.4%; in [10] it was 30.8%.
